This is part of a sample that, as a whole, favours compounds with a hit. Of some 83,000 tested, about 20% had one in any assay.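 A percent growth of 40 corresponds to 60% growth inhibition; 0 means no net growth; -100 means all cells died. Active threshold: below 10.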 Values without a mark were called inactive. The source made the active and inactive calls.
The compounds below were run on HL-60(TB) leukemia (assay: NCI-60 one-dose screen, 48 h (100 = growth as untreated, 0 = no growth, -100 = all killed)). Settings: 10 µM unless noted.

Compound	growth
CC1CN(C(C)C)C(=S)N(c2ccccc2)C1=O (stereo not given)	113%
CCOc1cc(C2C(Cl)C(=O)N2n2cnnc2)ccc1O (stereo not given)	101%
CCC(=O)NC(O)C(Cl)(Cl)C(C)Cl (stereo not given)	119%
O=S(=O)(Nc1ccc(F)cc1F)c1ccc(-c2cnc(C3CC3)o2)cc1	1% (active)
CCOC(=O)c1ccc2c(c1)[n+](=O)c(C(=O)C1CCCS1)c(C(F)(F)F)n2[O-] (stereo not given)	-69% (active)
C[N+](C)(CCOC(c1ccccc1)c1ccccc1)CC(=O)OCc1ccccc1	100%
Cc1csc(Nc2nc(-c3ccccn3)nc(C(Cl)(Cl)Cl)n2)n1	77.4%
CCCCCCCCn1ccc2cc(NC(=O)Cn3cc(CN4CCC(C)CC4)nn3)ccc21	-22.4% (active)
Cn1c2ccccc2c2nn(Cc3ccccc3)c(=O)nc21	110%
O=C(/C=C/c1ccc(Cl)nc1)c1ccc(Cl)cc1Cl	67.4%
CN1CCN(c2nc3scc(-c4ccccc4)c3c(=O)[nH]2)CC1	90.8%
C=C(C(=O)c1ccccc1)C(NC(C)(C)C)c1ccccc1 (stereo not given)	-14.7% (active)
O=C(CSc1nnc(-c2cc3c([nH]c4ccccc43)c(-c3cccc(O)c3)n2)n1-c1ccccc1)c1ccccc1	56.2%
CC1CCN(C(=O)OCc2nc3nc(Cl)nc(N4CCOCC4)c3[nH]2)CC1	-43.5% (active)
COc1ccc(C(=O)C/C(=C\c2ccc(Cl)cc2)C(=O)NCc2ccccc2)cc1	73.8%
C=CCNc1ccc2c3c(cccc13)C(=O)N(CC=C)C2=O	102%
Cc1c(C(=O)Nc2nc(-c3ccccc3)cs2)nnn1-c1ccccc1Br	36.9% [50 µM]
CCCCCCCCN(CCCCCCCC)CC(O)c1ccc(Cl)c(C)c1Cl (stereo not given)	106%
O=Nc1c2cccnc2n2nnc3ccc(Cl)cc3c12	-48.7% (active)
CCNCCNc1cc(-c2ccc(Cl)c(Cl)c2)c(C#N)c2nc3ccccc3n12	-62.3% (active)

Compound	growth
Cc1c(C2=CCCCC2)c2ccccn2c1C(=O)c1cccc(S(=O)(=O)N2CCOCC2)c1	132%
COC(=O)c1nc(-c2ccccc2)oc1S(=O)(=O)NCC(c1ccc(Cl)cc1)N1CCCCC1 (stereo not given)	17.5%
CS(=O)(=O)CCNCc1ccc(-c2ccc3ncnc(Nc4ccc(OCc5cccc(F)c5)c(Cl)c4)c3c2)o1	20.3%
Cn1cc(-c2nonc2-c2c[nH]c3ccccc23)c2cc(Br)ccc21	38.2%
Oc1ccc2c(=S)cc(-c3ccc(Br)cc3)oc2c1O	-22% (active)
CCOC(=O)C1(C(=O)OCC)N=C(c2ccccc2)C=C1c1ccccc1	87.2%
Cc1nc2ccccc2n1C(=O)C[C@@H]1NC(=S)NC1=O	101%
COc1ccc(C2CC(c3cccs3)=NN2c2ccc(S(N)(=O)=O)cc2)cc1 (stereo not given)	73.7%
CCCC(F)C(=O)O (stereo not given)	97.3%
Ic1ccc(Nc2nc3nonc3nc2Nc2ccc(I)cc2)cc1	-50.2% (active)
COc1ccc(-c2nn(-c3cccc(NC(=O)c4ccc(N5CCOCC5)c(C(F)(F)F)c4)c3)cc2-c2ccncc2)cc1Cl	38.1%
CC1(C)OCC(COC(c2ccccc2)(c2ccccc2)c2ccccc2)O1 (stereo not given)	99.9%
CCCCN(CCCC)CCCn1c(-c2ccccc2)ccc1-c1ccccc1	61.6%
N#Cc1c(NN)n(C2OC(CO)C(O)C2O)c2ncnc(N)c12 (stereo not given)	-52.1% (active)
C=C1C(=O)O[C@H]2[C@H]1CC/C(COC(=O)NCc1c[nH]c3ccc(Br)cc13)=C\CC[C@@]1(C)O[C@@H]21	-26.9% (active)
Cc1ccc(Cc2cnc(NC(=O)/C=C/c3cccc(C)c3)s2)cc1	-15.4% (active)
O=C(O)[C@@H]1[C@H]2C[C@H]3c4[nH]c5ccccc5c4CCN3C[C@@H]2CC[C@@H]1O	128%
CCOc1ccc(/C=C\C(=O)O)cc1	82.9%
O=C(Nc1cccc([N+](=O)[O-])c1)NN1CCCCCC1	112%
O=C(CNCCO)Nc1ccc2ncnc(Nc3ccc(OCc4cccc(F)c4)c(Cl)c3)c2c1	86.9%

From PubChem BioAssay (NCI)
